Some test systems named below: DU-145 prostate; K-562 leukemia; MALME-3M melanoma; MDA-MB-231 breast; RXF 393 renal; SF-268 CNS; SF-295 CNS; SF-539 CNS; UACC-257 melanoma; M14 melanoma.
What all share (assay): NCI-60 one-dose screen, 48 h (100 = growth as untreated, 0 = no growth, -100 = all killed)
Holding throughout (conditions): 10 µM unless noted

The panel holds about 83,000 compounds, 20% with a hit somewhere; the sample as a whole holds those more often.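 48-hour exposure, single concentration, 96-well plates; percent growth endpoint where 0 means no net growth. Active: below 10.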 Unmarked numbers belong to inactive results. Activity calls are given as the source filed them.

On to `CCCCN1CCCCn2c1nc1c2c(=O)n(C)c(=O)n1C`, for which the growth in the test on DU-145 prostate was 105%; in the test on K-562 leukemia it was 91.2%; with MALME-3M melanoma, 116%; with MDA-MB-231 breast, 103%; in the test with RXF 393 renal, 108%; with SF-268 CNS, 105%. Besides, the growth was 106% with SF-295 CNS, 116% in the test on SF-539 CNS, 97% in the test with UACC-257 melanoma and 106% in the test on M14 melanoma.

In the case of `N#C/C(=C\c1ccc(-c2ccc(Br)cc2)o1)c1nc(-c2ccco2)cs1`, the growth in the test on DU-145 prostate was 101%; in the test on K-562 leukemia, 97.9%; in the test on MALME-3M melanoma it was 97.7%; in the test with MDA-MB-231 breast, 76%; with RXF 393 renal, 101%; in the test on SF-268 CNS, 101%. In addition, the growth is 91.2% in the test on SF-295 CNS, 90.8% with SF-539 CNS, 102% with UACC-257 melanoma and 89.2% with M14 melanoma.

`O=C1CCC/C=C\C[C@H]2C=C(Cl)C(=O)/C2=C/C[C@H](CCCCC(F)(F)F)OC(=O)CCC/C=C\C[C@H]2C=C(Cl)C(=O)/C2=C/C[C@H](CCCCC(F)(F)F)O1`: the growth in the test on DU-145 prostate is 0.342% [7.5 µM] (active); with K-562 leukemia, 1.45% [7.5 µM] (active); in the test with MALME-3M melanoma, -18.2% [7.5 µM] (active); in the test on MDA-MB-231 breast, -22.9% [7.5 µM] (active); with RXF 393 renal it was -92% [7.5 µM] (active); in the test on SF-268 CNS it was 6.24% [7.5 µM] (active). Also, the growth in the test on SF-295 CNS is -37.6% [7.5 µM] (active); with SF-539 CNS, -12.5% [7.5 µM] (active); with UACC-257 melanoma it was -55.3% [7.5 µM] (active); in the test on M14 melanoma, -62.1% [7.5 µM] (active).

`C=C(C)[C@@H]1CC[C@]2(C)CC[C@]3(C)[C@H](CC[C@@H]4[C@@]5(C)CCCNC(C)(C)[C@@H]5CC[C@]43C)[C@@H]12`: the growth with DU-145 prostate was 75.6%; in the test on K-562 leukemia, 4.15% (active); with MALME-3M melanoma, 88.9%; in the test on MDA-MB-231 breast it was 96.7%; in the test on RXF 393 renal, 88.4%; with SF-268 CNS, 104%. The growth in the test on SF-295 CNS was 106%; in the test with SF-539 CNS it was 98.2%; in the test with UACC-257 melanoma it was 107%; in the test with M14 melanoma, 79.6%.

Turning to `Nc1c2c(nc3ccc(Cl)cc13)CC(c1ccccc1)CC2=O` (stereo not given), the growth is 63.9% in the test with DU-145 prostate; 18% in the test with K-562 leukemia; 40.3% in the test on MALME-3M melanoma; 66.8% in the test with MDA-MB-231 breast; 55.8% in the test with RXF 393 renal; 64.1% in the test with SF-268 CNS. Moreover, the growth was 24.5% in the test with SF-295 CNS, 38.5% in the test with SF-539 CNS, 64% with UACC-257 melanoma and 13.9% with M14 melanoma.

For `O=C(Nc1ccc(/C=C2\SC(=O)N(Cc3ccc(OC(F)(F)F)cc3)C2=O)cc1)c1ccc(Cl)c([N+](=O)[O-])c1`, the growth was 72.7% with DU-145 prostate; 46.4% with K-562 leukemia; 98.4% with MALME-3M melanoma; 53.2% in the test on MDA-MB-231 breast; 83.5% with RXF 393 renal; 62.7% in the test with SF-268 CNS. In addition, the growth in the test on SF-295 CNS is 96.1%; in the test with SF-539 CNS, 77.2%; with UACC-257 melanoma, 80.1%; in the test on M14 melanoma, 104%.

Turning to `CC(C)=CCC[C@](C)(O)[C@H]1CC[C@]2(C)[C@@H]1CC[C@@H]1[C@@]3(C)C/C(=C/c4cccc([N+](=O)[O-])c4)C(=O)C(C)(C)[C@@H]3CC[C@]12C`, the growth with DU-145 prostate is 68.2%; with K-562 leukemia, 74%; in the test with MALME-3M melanoma it was 84.5%; in the test on MDA-MB-231 breast, 88.9%; in the test on RXF 393 renal, 90.1%; in the test with SF-268 CNS, 93.2%. For the same compound, the growth was 103% in the test on SF-295 CNS, 96% with SF-539 CNS, 97.9% in the test with UACC-257 melanoma and 83% in the test with M14 melanoma.

Turning to `OCC1OC(n2cnc3c(Cl)ncnc32)CC1O` (stereo not given), the growth in the test on DU-145 prostate was 113%; in the test with K-562 leukemia it was 103%; with MALME-3M melanoma, 97.5%; in the test with MDA-MB-231 breast, 106%; with RXF 393 renal it was 103%; in the test with SF-268 CNS it was 99.1%. Moreover, the growth is 114% with SF-295 CNS, 96.2% in the test with SF-539 CNS, 110% with UACC-257 melanoma and 104% with M14 melanoma.

On to `CC1(C)C(=O)CC[C@]2(C)[C@H]3C(=O)C=C4[C@@H]5C[C@@](C)(C(=O)NCCNCCN)CC[C@]5(C)CC[C@@]4(C)[C@]3(C)CC[C@@H]12`, for which the growth is 102% in the test with DU-145 prostate; 86.6% with K-562 leukemia; 92.2% with MALME-3M melanoma; 102% in the test with MDA-MB-231 breast; 103% with RXF 393 renal; 83.9% in the test with SF-268 CNS. For the same compound, the growth in the test with SF-295 CNS is 101%; in the test with SF-539 CNS, 98.7%; with UACC-257 melanoma, 101%; in the test with M14 melanoma, 90.6%.

Take `C#CCn1c2c(c3ccccc31)C[C@]1(C)[C@H]3CC[C@@H]4[C@@H]5C(=CCC[C@H]5C(=C)C)CC[C@@]4(C)[C@]3(C)CC[C@H]1C2(C)C`: the growth in the test with DU-145 prostate is 108%; in the test on K-562 leukemia, 91.9%; in the test with MALME-3M melanoma, 110%; in the test with MDA-MB-231 breast it was 101%; in the test with RXF 393 renal it was 128%; in the test with SF-268 CNS, 97.8%. The growth was 107% with SF-295 CNS, 97.1% in the test on SF-539 CNS, 108% in the test on UACC-257 melanoma and 100% in the test with M14 melanoma.

Take `COC(=O)[C@]12CC[C@@H](C(/C=C/c3cccnc3)=N/O)[C@@H]1[C@H]1CC[C@@H]3[C@@]4(C)CC(=C/c5cccnc5)/C(=N/O)C(C)(C)[C@@H]4CC[C@@]3(C)[C@]1(C)CC2`: the growth is 55.6% in the test with DU-145 prostate; 24.9% in the test on K-562 leukemia; 39.2% with MALME-3M melanoma; 45.5% with MDA-MB-231 breast; 67.1% in the test with RXF 393 renal; 56.7% with SF-268 CNS. Further, the growth was 30.6% in the test with SF-295 CNS, 72.3% in the test on SF-539 CNS, 59.1% in the test with UACC-257 melanoma and 19.3% with M14 melanoma.

These data come from PubChem BioAssay (NCI).
